Source: PubChem BioAssay (National Center for Advancing Translational Sciences (NCATS))
Hits are enriched below; roughly 2.6% of the tested compounds scored in any of these assays.
Cruzain inh noDet: inhibitors of Trypanosoma cruzi cruzain without detergent; hit rate 2.3% among 200,000; purified cruzain, Z-FR-AMC fluorescence, no detergent; Potency, µM, without a hit: max response, negative = inhibition, actives largely listed as inhibitors; P25779; AID 1476;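 also: plate controls were enzyme without inhibitor for no effect and buffer without enzyme for full effect; nearly all actives have a fitted effect of over 40% in size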
Target sequence (P25779 123-467 limits assumed): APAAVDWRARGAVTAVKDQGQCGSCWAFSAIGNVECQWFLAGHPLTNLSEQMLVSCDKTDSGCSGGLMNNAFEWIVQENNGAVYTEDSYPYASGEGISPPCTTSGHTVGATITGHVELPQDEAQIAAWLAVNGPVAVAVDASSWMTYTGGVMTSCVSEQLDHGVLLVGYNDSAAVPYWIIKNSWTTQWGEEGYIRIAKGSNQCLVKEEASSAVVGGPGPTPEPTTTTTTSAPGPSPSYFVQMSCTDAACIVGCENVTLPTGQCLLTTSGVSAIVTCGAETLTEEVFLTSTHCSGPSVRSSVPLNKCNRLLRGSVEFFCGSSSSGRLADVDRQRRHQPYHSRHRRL
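Detergent-free condition (0.00005% Triton X-100) in acetate buffer pH 5.5 with DTT. 1.5 nM enzyme and compound were pre-mixed 15 min, then 2 uM Z-FR-AMC substrate added; reaction progress from fluorescence change between first and third reads (60 s).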
Cruzain inh Det: blocks cruzain activity in presence of Triton detergent. P25779. AID 1478. Potency, µM, without a hit: max response, negative = inhibition, usual class: inhibitors. purified cruzain, Z-FR-AMC fluorescence, 0.01% Triton. hit rate 0.43% among 200,000;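 also: plate controls were neutral wells for no effect and buffer without enzyme for full effect; nearly all actives have a fitted effect of over 40% in size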
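Detergent-containing run (0.01% Triton X-100) in acetate buffer pH 5.5 with 5 mM DTT: enzyme at 1.5 nM final, 15 min compound preincubation at room temperature, then 2 uM Z-FR-AMC substrate. Activity taken as 60 s fluorescence increase at 360/450 nm.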
* marks the source's active call; other numbers are inactive results; ? = inconclusive; ! = not active in a repeat. Calls follow the shape of the dose curve; as a rule, active = well fitted curve in the direction sought with a large enough effect; inconclusive = small, poorly fitted or top-dose-only effect, or another doubt; inactive = no such curve, though single readings can be large; an effect the other way counts as inactive or inconclusive. Potency is read from the fitted curve at half-maximal effect.

SMILES | Cruzain inh noDet | Cruzain inh Det
CC[C@H](CN(C)C)C(=O)c1ccco1 | 4% | 4%
COc1ccc(/C=C/C(=O)Nc2sc(Cc3ccccc3)c(C)c2C(N)=O)cc1 | 16µM* | -11%
Cc1ccc2cc(C#N)c(SCC(=O)NCc3ccco3)nc2c1 | ? | -6%
O=C(NCc1ccco1)c1ccc2c(c1)N(Cc1c(F)cccc1Cl)C(=O)c1ccccc1S2 | ? | -3%
CCn1c2ccccc2c2cc(/C(C)=N/O)ccc21 | 2% | -10%
CC1CC2CC(=O)C3CCCN4CCCC2[C@]34C1 (stereo partly specified) | 0% | -4%
CCc1ccc(OCC(=O)N/N=C/c2cc([N+](=O)[O-])ccc2N2CCCCCC2)cc1 | ? | -4%
C/C(=N\NC(=O)c1cccc(S(=O)(=O)Nc2ccccc2Cl)c1)c1ccc(-n2ccnc2)cc1 | 20µM* | -5%
Cc1ccccc1OCC(=O)Nc1ccc(N2CCN(S(C)(=O)=O)CC2)cc1 | ? | 8%
CC1=CC(C)(C)Nc2ccccc21 | 16µM*! | 0%
O=C(Nc1ccccc1Cl)c1cccc(NS(=O)(=O)c2ccccc2)c1 | 1% | -5%
Cc1ccc(NC(=O)Cn2cc(C(=O)c3ccco3)c3ccccc32)cc1 | -2% | -4%
c1cncc(-c2nc(-c3ccc4c(c3)OCO4)cs2)c1 | -8% | -12%
CC12CCC(C(=O)N(CSC(=S)N/N=C\c3ccccc3Cl)C1=O)C2(C)C (stereo unspecified) | 16µM* | 3%
Cc1nc2c(cnn2-c2ccccc2Cl)c(=O)n1-c1ccc(C(C)C)cc1 | -8% | -6%
Cc1ccc(-c2nnc(SCC(=O)Nc3ccc4c(c3)oc3ccccc34)n2C)c(Cl)c1 | ? | -4%
Cc1ccc(C2c3[nH]c4ccccc4c3CCN2C(=O)Nc2ccc(C)c(C)c2)cc1 (stereo unspecified) | ? | 1%
Cc1nc(SCC(=O)Nc2ccccc2F)[nH]c(=O)c1Cc1ccccc1 | -9% | -3%
Fc1ccc(CSc2nncn3c2cc2occc23)c(Cl)c1 | -5% | -4%
Cc1cccc(C(=O)NCCc2nc3ccccc3n2Cc2ccc(Cl)cc2)c1 | ? | 7.9µM*
CCCCc1nc(N)c(C#N)c(-c2ccco2)c1CCC | 20µM* | 25µM*
COc1ccc(NC(=O)C(NC(=O)/C=C\c2ccc3c(c2)OCO3)c2ccc(C)cc2)cc1 (stereo unspecified) | ? | -5%
CCN(C(=O)COC(=O)c1ccccc1Nc1cccc(C)c1C)C1CCS(=O)(=O)C1 (stereo unspecified) | ? | -5%
CCc1c(C)sc2c1CCN(Cc1ccc(F)cc1)C2c1ccccc1 (stereo unspecified) | 1% | -5%
c1ccc(CNc2oc(-c3ccccc3)nc2-c2cccc3ccccc23)cc1 | 16µM* | -2%
SMILES | Cruzain inh noDet | Cruzain inh Det
O=C(NCc1ccc2c(c1)OCO2)c1ccc2c(c1)N(Cc1cccc(Cl)c1)C(=O)c1ccccc1S2=O (stereo unspecified) | ? | -3%
C=C(C(C)=O)C(O)c1ccco1 (stereo unspecified) | -2% | 6%
Cc1nnc(SCC(=O)N2CC(=O)Nc3ccccc32)n1-c1ccccc1 | -4% | 2%
COc1ccc2c(c1)c1c(c(=O)n(-c3cccc(C)c3)c(=O)n1Cc1cccc(Cl)c1)n2C | -7% | -3%
Cc1cc(C(=O)COC(=O)c2ccc(O)cc2)c(C)n1CC1COc2ccccc2O1 (stereo unspecified) | 25µM* | -4%
COc1ccc(-n2c(=S)[nH]c3cc(C(=O)Nc4cccc(C)c4)ccc3c2=O)cc1 | 13µM* | 1%
O=C(O)c1ccc2c(c1)N(Cc1ccc(F)cc1Cl)C(=O)c1ccccc1S2 | ? | -1%
CCC(=O)Nc1nnc(CSCc2ccc(F)cc2)s1 | 0% | -1%
Cc1ccc(S(=O)(=O)c2nc(S(=O)(=O)c3ccc(C)cc3)c(NCc3ccco3)s2)cc1 | 32µM* | 0%
CC(C)OCC(O)CN1CCNCC1 (stereo unspecified) | 9% | 3%
COc1ccc(N2C(=O)CC(Sc3ncn[nH]3)C2=O)c(OC)c1 (stereo unspecified) | ? | 6%
O=C(Oc1oc(-c2ccco2)nc1C=Nc1ccccc1)c1ccco1 | 16µM* | 14µM*
CC(C)(C)c1ccc(/C=C/C(=O)c2ccc(NC3=NCCCS3)cc2)cc1 | 32µM* | -24%
O=C(c1cccn1-c1nnc(N2CCCC2)s1)N1CCN(c2ccc(Cl)cc2)CC1 | 6% | 0%
CCn1c(=N)c(C(=O)NCc2ccccc2)cc2c(=O)n3cccc(C)c3nc21 | 14% | -6%
COc1ccc(/C=N/NC(=O)CCn2c3ccccc3c3ccccc32)cc1OC | ? | -8%
CC1(C)N=C(N)NC(Nc2ccc(Br)cc2)=N1 | 20µM* | 16µM*
Cc1c([C@@H](C)C2NC[C@H](C)C[C@@H]2O)ccc2c1C[C@@H]1[C@H]2CC=C2C[C@@H](O)CC[C@@]21C (stereo partly specified) | -5% | 1%
CCOC(=O)N1C2C=C(C)[C@@H]2[C@@H]2CC(=O)N21 (stereo partly specified) | 13µM* | 14µM*
O=C(NC1CCCCC1)c1cc(-c2ccco2)on1 | 0% | 0%
O=C(Nc1ccc(NC(=O)c2ccc(S(=O)(=O)c3ccccc3)cc2)cc1)c1ccccc1 | 4µM* | 15%
O=C(c1ccc2c(c1)OCO2)[C@@H]1[C@@H]2C(=O)N(C3CCCCC3)C(=O)[C@@H]2C2c3ccccc3C=CN21 (stereo partly specified) | 20µM* | -2%
CC1CCN(CC(=O)Nc2sc3c(c2C#N)CCC3)CC1 | 9% | -8%
COn1c2c(c3c4nonc4ccc31)CCCC2 | -3% | -9%
O=C1CN2CCN(CC2)CC(=O)Nc2ccc(cc2)S(=O)(=O)c2ccc(cc2)NC(=O)CN2CCN(CC2)CC(=O)Nc2ccc(cc2)S(=O)(=O)c2ccc(cc2)N1 | 3.2µM* | 3.2µM*
SMILES | Cruzain inh noDet | Cruzain inh Det
COc1ccc(Cl)cc1C(=O)NNC(=S)NC(=O)c1cc(-c2ccccc2)nc2ccccc12 | 3.2µM* | 3%
CS(=O)(=O)Nc1nnc(SCC(=O)Nc2cccc([N+](=O)[O-])c2)s1 | 9% | -5%
N#CC(C(=O)NC1CCCCC1)c1nc2ccccc2nc1N1CCOCC1 (stereo unspecified) | 1% | 2%
Cc1cc(/C=N\NC(=O)CC(=O)NC2CCCCC2)c(C)n1-c1ccc(Cl)c(Cl)c1 | -2% | -6%
COc1ccc(S(=O)(=O)N(C(C)=O)c2ccc(OC(C)=O)c3ccccc23)cc1[N+](=O)[O-] | 13% | -5%
CCOC(=O)c1[nH]c2ccc(Cl)cc2c1NC(=O)c1nonc1C | 10µM* | -2%
Nc1ccc2nn(-c3cccc4ccccc34)nc2c1 | ? | -3%
CCOc1ccc(CCNC(=O)Cn2c(-c3cccs3)cc3cc(F)ccc32)cc1OCC | 15% | -3%
O=c1c(CCc2ccccc2)nc2cnc(Oc3ccccc3)nc2n1C[C@H]1CCCO1 | 1% | 8%
O=C(CN1C(=O)C2C3CCC(C3)C2C1=O)OCC(=O)c1cccc([N+](=O)[O-])c1 (stereo unspecified) | -11% | 0%
Cc1nnc(NC(=O)CSc2nnc3c(n2)[nH]c2ccccc23)s1 | 5% | -3%
COCCn1c(C)cc(C(=O)COC(=O)CNC(=O)c2ccccc2)c1C | -30% | ?
CCOC(=O)c1ccc(NC(=O)C2CCN(S(=O)(=O)Cc3ccccc3)CC2)cc1 | -4% | -11%
O=[N+]([O-])c1ccc(N2N=C(c3ccco3)CC2c2ccccc2)cc1 (stereo unspecified) | 13µM* | -7%
CC[C@@H]1C(c2cccc(C)c2)=NN(c2ccccc2)[C@H]1C(=O)N1CCOC1=O | 3% | 1%
CCc1cccc(CC)c1NC(=O)C1SC(=Nc2ccccc2C)C(c2nc3ccccc3s2)=C1N (stereo unspecified) | 6.3µM* | 2%
CCCCn1c(/C=N/Nc2nc3ccccc3[nH]2)nc2ccccc21 | ? | -11%
